The source of these data is PubChem BioAssay (NCATS).

SMILES strings stand for the structures. Inconclusive results are not listed. A number with no mark means an inactive call. The source made the active and inactive calls. Calls follow the shape of the dose curve; as a rule, active = well fitted inhibition curve with a large enough effect; inconclusive = small, poorly fitted or top-dose-only effect; inactive = flat fitted curve, though single readings scatter.
% is scaled to controls: 0 for no effect and ±100 for the full control effect.

Phospholipid hydroperoxide glutathione peroxidase GPX4 (Homo sapiens), sequence (P36969 whole entry, looked up): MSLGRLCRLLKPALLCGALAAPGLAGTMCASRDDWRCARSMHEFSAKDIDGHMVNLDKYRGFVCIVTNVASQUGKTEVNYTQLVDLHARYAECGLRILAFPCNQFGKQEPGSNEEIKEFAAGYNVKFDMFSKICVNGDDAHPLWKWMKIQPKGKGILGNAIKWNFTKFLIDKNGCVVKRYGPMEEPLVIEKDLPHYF

In the assay the target is Phospholipid hydroperoxide glutathione peroxidase GPX4 (Homo sapiens) (UniProt P36969). Put plainly: Primary qHTS Assay for Inhibitors of Recombinant Selenoprotein Glutathione Peroxidase 4 (GPX4) (AID 1845192). Also: nearly all actives have a fitted effect of over 65% in size. Particulars: recombinant GPX4, GR-coupled NADPH fluorescence, 15 min; series mostly up to 50 µM; activity change, negative = inhibition: at the top concentration. In a few lines:
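Steps: GPX4 plus compound, 30 min RT; add GR/GSH/NADPH master mix; start with cumene hydroperoxide; read 340/450 nm fluorescence at 0 and 15 min. Finals were 200 nM GPX4, 1 mM GSH, 0.5 mM CHP, 0.5 mM NADPH, 100 nM GR.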
In the case of `O=C(OCCN1CCOCC1)C1(c2ccccc2)CCCCC1`, the outcome was inactive. With `O=c1[nH]c2cc(Cl)ccc2c(O)c1-c1ccc(Oc2ccccc2)cc1`, the “activity change, negative = inhibition” value was -13.2%. As to `C=C1C[C@@]23CC[C@H]4[C@@](C)(CCC[C@@]4(C)C(=O)O)[C@@H]2CC[C@]1(O)C3`, the “activity change, negative = inhibition” value is -2.64%. Take `O=C(O)C1CN(CCCP(=O)(O)O)CCN1` (configuration not stated): the “activity change, negative = inhibition” value was 2.88%. As to `c1ccc(C(NCc2cccnc2)(c2ccccc2)c2ccccc2)cc1`, the “activity change, negative = inhibition” value is -11.5%. For the compound `Oc1ccc(/C=C/c2ccc(/C=C/c3ccc(O)cc3)c(Br)c2)cc1`, the outcome was inactive. Regarding `c1ccc(C(NCCNC(c2ccccc2)c2ccccc2)c2ccccc2)cc1`, the outcome was inactive. In the case of `CCCCCC(O)CCCC(=O)O` (configuration not stated), the “activity change, negative = inhibition” value was 0.188%. As for `O=C(O)/C=C/c1cnc[nH]1`, the “activity change, negative = inhibition” value was 3.97%. With `Nn1nnc2ccccc21`, the result was inactive.

As for `CCCCS(=N)(=O)CC[C@H](N)C(=O)O` (some centres not stated), the outcome was inactive. For the compound `CN(C)CCC(c1ccc(Br)cc1)c1ccccn1` (configuration not stated), the Potency entry is “inactive”.

In the case of `CC(N)(Cc1ccc(O)c(O)c1)C(=O)O` (configuration not stated), the outcome was inactive. For `CSc1nc(N)c2ncn([C@@H]3O[C@H](COP(=O)(O)OP(=O)(O)O)C(O)[C@H]3O)c2n1` (some centres not stated), the “activity change, negative = inhibition” value was -11.2%. Still for that read-out and setting: the value for `O=C(O)Cc1ccc(O)c(O)c1` was -15%; that for `O=C(O)c1ccccc1Nc1cccc(OCc2ccc3ccccc3n2)c1` was 1.69%. Turning to `CC(C)(C)c1cc(/C=C(\C#N)C(N)=S)cc(C(C)(C)C)c1O`, the outcome was inactive.
